SMILES strings stand for the structures. A number with no mark means an inactive call. Active and inactive are the calls of the source. Unless noted, calls come from the whole dose curve; as a rule, active = well fitted curve in the direction sought with a large enough effect in the repeat runs; inconclusive = weak or mixed curves; inactive = no such curve, though single readings can be large; an effect the other way counts as inactive or inconclusive.

We go through nine molecules from PubChem BioAssay (Tox21).

The nature of experiment [1]: qHTS assay for identifying genotoxic compounds that show differential cytotoxicity against isogenic chicken DT40 cell lines with known DNA damage response pathways - wild type cell line (AID 743012). Note: nearly all actives have a fitted effect of over 60% in size. Note: potency is the fitted concentration of half-maximal effect. The procedure, abridged: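 Luminescent ATP viability signal (CellTiter-Glo, 30 min RT) recorded after wild type DT40 cells were incubated with compounds for 40 h at 37 C/5% CO2.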
A general note: Quantitative high-throughput screening tests each substance at several concentrations.

Experiment [2] is described as follows: qHTS assay for identifying genotoxic compounds that show differential cytotoxicity against isogenic chicken DT40 cell lines with known DNA damage response pathways - Rad54/Ku70 mutant cell line (AID 743015). Note: nearly all actives have a fitted effect of over 60% in size. Note: potency is the fitted concentration of half-maximal effect.
Experiment [3] in a line: qHTS assay to identify small molecule antagonists of the thyroid receptor (TR) signaling pathway - cell viability counter screen (AID 743064). Note: nearly all actives have a fitted effect of over 50% in size. Note: potency is the fitted concentration of half-maximal effect. In short, it runs like this:
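Counter screen for cytotoxicity: compound plus T3 (1 nM final) on GH3.TRE-Luc cells, 23.5 h at 37 °C, then fluorescence viability readout with CellTiter-Fluor.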

The nature of experiment [4]: qHTS assay to identify small molecule antagonists of the thyroid receptor (TR) signaling pathway (AID 743065). Note: nearly all actives have a fitted effect of over 55% in size. Note: potency is the fitted concentration of half-maximal effect. In short, it runs like this: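 Antagonism measured as loss of luciferase signal in GH3 cells stably carrying a TRE-luciferase reporter, co-treated with compound and T3 (1 nM final) for 23.5 h at 37 C. Viability was read in the same well by CellTiter-Fluor.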

Experiment [5] concerns thyroid hormone receptor (rat, GH3 cells). Nature of the experiment: qHTS assay to identify small molecule agonists of the thyroid receptor (TR) signaling pathway (AID 743066; calls by dose curve).
Experiment [6] in a line: qHTS assay to identify small molecule antagonists of the estrogen receptor alpha (ER-alpha) signaling pathway - cell viability counter screen (AID 743074; calls by dose curve; note: nearly all actives have a fitted effect of over 45% in size).
For experiment [7], the target named is Estrogen receptor (Homo sapiens) (UniProt P03372). Description: qHTS assay to identify small molecule agonists of the estrogen receptor alpha (ER-alpha) signaling pathway (AID 743075; calls by dose curve; note: potency is the fitted concentration of half-maximal effect).
Chain of Estrogen receptor (Homo sapiens) (P03372 whole entry, looked up): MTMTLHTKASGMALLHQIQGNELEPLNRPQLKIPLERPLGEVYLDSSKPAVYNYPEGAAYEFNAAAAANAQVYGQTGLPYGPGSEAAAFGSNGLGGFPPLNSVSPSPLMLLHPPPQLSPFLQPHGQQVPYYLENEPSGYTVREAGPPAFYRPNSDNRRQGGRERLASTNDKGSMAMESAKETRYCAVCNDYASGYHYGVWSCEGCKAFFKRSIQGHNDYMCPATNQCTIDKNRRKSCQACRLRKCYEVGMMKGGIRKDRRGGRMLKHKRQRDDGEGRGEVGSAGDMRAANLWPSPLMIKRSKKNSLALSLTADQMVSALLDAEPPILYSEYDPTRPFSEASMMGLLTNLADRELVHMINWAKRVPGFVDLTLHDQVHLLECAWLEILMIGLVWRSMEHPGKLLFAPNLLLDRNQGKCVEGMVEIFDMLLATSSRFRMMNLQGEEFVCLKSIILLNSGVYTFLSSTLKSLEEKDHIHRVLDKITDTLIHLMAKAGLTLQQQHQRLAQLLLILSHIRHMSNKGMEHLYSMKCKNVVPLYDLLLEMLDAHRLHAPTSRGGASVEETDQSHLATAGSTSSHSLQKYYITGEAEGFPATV
Experiment [8] can be described thus: qHTS assay to identify small molecule antagonists of the estrogen receptor alpha (ER-alpha) signaling pathway using the BG1 cell line (AID 743080; calls by dose curve;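 note: BG1 cells stimulated with 17beta-estradiol alongside compound; nearly all actives have a fitted effect of over 25% in size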; note: potency is the fitted concentration of half-maximal effect). In short, it runs like this: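 Luminescence from a 4×ERE-luciferase reporter in BG1-Luc-4E2 cells served as read-out. Cells, pre-cultured 5 days in stripped-serum phenol-red-free medium, were exposed to compound with 17beta-estradiol co-stimulation for 21.5 h at 37 C.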

Experiment [9] can be described thus: qHTS assay to identify small molecule antagonists of the estrogen receptor alpha (ER-alpha) signaling pathway using the BG1 cell line - cell viability counter screen (AID 743081).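 Note: compound given together with 17beta-estradiol as the ER stimulus; nearly all actives have a fitted effect of over 45% in size.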
The target in the next experiment is Aromatase (Homo sapiens) (UniProt P11511). Description: qHTS assay to identify aromatase inhibitors (AID 743083). Note: nearly all actives have a fitted effect of over 55% in size.
Chain of Aromatase (Homo sapiens) (P11511 whole entry, looked up): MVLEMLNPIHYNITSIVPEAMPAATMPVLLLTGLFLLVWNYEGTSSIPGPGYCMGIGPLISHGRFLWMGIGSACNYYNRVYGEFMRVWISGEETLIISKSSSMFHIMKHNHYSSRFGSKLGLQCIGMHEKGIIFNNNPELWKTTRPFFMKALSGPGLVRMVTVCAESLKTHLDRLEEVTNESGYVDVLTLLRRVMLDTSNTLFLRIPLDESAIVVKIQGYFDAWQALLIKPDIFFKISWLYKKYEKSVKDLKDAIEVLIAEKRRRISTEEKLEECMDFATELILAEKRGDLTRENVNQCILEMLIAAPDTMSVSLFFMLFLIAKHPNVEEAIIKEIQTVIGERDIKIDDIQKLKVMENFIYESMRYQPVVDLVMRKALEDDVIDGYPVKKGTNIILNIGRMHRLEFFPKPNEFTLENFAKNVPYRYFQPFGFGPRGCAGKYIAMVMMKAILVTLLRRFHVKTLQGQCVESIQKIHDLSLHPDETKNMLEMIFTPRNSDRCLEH
Experiment [10] in a line: qHTS assay for identifying genotoxic compounds that show differential cytotoxicity against isogenic chicken DT40 cell lines with known DNA damage response pathways - Rev3 mutant cell line (AID 743014). Note: nearly all actives have a fitted effect of over 55% in size. Note: potency is the fitted concentration of half-maximal effect.
Experiment [11] addresses Estrogen receptor (Homo sapiens) (UniProt P03372). Description: qHTS assay to identify small molecule antagonists of the estrogen receptor alpha (ER-alpha) signaling pathway (AID 743069; active = well fitted curve in the direction sought with a large enough effect in the signal ratio in the repeat runs, not every such curve was filed as active; inconclusive = weak or mixed curves, or effect the other way; inactive = no such curve, though single readings can be large or run the other way; the % refers to the signal ratio). In short, it runs like this: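 Fluorescence intensity from a beta-lactamase FRET substrate served as the read-out. Cells: HEK293 with stably integrated ER-alpha-UAS-bla reporter. Agonist 17beta-estradiol was co-added with compounds; incubation 18 hr at 37C, substrate 2 hr at room temperature.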

Experiment [12] shares this target. Nature of the experiment: qHTS assay to identify small molecule agonists of the estrogen receptor alpha (ER-alpha) signaling pathway using the BG1 cell line (AID 743079). Note: nearly all actives have a fitted effect of over 20% in size. The settings on record: BG1Luc4E2 cells, ERE-luciferase agonist, 22 h; activation: at 70.3 µM (top of the series).
Experiment [13] in a line: qHTS assay to identify small molecule antagonists of the androgen receptor (AR) signaling pathway - cell viability counter screen (AID 743033; note: nearly all actives have a fitted effect of over 45% in size).
Experiment [14] is described as follows: qHTS assay to identify small molecule antagonists of the androgen receptor (AR) signaling pathway using the MDA cell line - cell viability counter screen (AID 743041; note: nearly all actives have a fitted effect of over 45% in size). In short, it runs like this:
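Using the breast carcinoma line MDA-kb2 AR-luc, test chemicals were co-incubated with R1881 for 16 h; CellTiter-Fluor reagent, added at 15.5 h, provided a fluorescence measure of live cells.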

Experiment [15] has as its target Androgen receptor (Homo sapiens) (UniProt P10275). Nature of the experiment: qHTS assay to identify small molecule antagonists of the androgen receptor (AR) signaling pathway (AID 743035; active = well fitted inhibition curve with a large enough effect in the signal ratio in the repeat runs, not every such curve was filed as active; inconclusive = weak or mixed curves, or effect the other way; inactive = no such curve, though single readings can be large or run the other way; the % refers to the signal ratio). In short, it runs like this: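 Quantitative HTS of the Tox21 10K library used HEK293 AR-UAS-bla cells stimulated with R1881 alongside compound for 16 h at 37C, followed by beta-lactamase FRET detection (LiveBLAzer B/G, 2 h, RT).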

Experiment [16] has the same target. Nature of the experiment: qHTS assay to identify small molecule agonists of the androgen receptor (AR) signaling pathway (AID 743036; active = well fitted activation curve with a large enough effect in the signal ratio in the repeat runs, with a control signal flat, not every such curve was filed as active; inconclusive = weak or mixed curves, or effect the other way; inactive = no such curve, though single readings can be large or run the other way; the % refers to the signal ratio). In short, it runs like this:
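In this Tox21 qHTS, 2,000 HEK293 AR-bla cells per well were incubated with compounds for 16 h at 37C and 5% CO2. Fluorescence intensity was recorded 2 h after adding LiveBLAzer B/G FRET substrate at room temperature.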

The target is the same in experiment [17]. Nature of the experiment: qHTS assay to identify small molecule agonists of the androgen receptor (AR) signaling pathway using the MDA cell line (AID 743040; note: nearly all actives have a fitted effect of over 20% in size). The procedure, abridged: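 Stable MMTV-luciferase reporter in MDA-kb2 cells; note the promoter carries GR as well as AR response elements. 16 h compound treatment, 37C, 0% CO2; ONE-Glo luminescence endpoint.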

For experiment [18] the target is unchanged. Description: qHTS assay to identify small molecule antagonists of the androgen receptor (AR) signaling pathway using the MDA cell line (AID 743042; note: nearly all actives have a fitted effect of over 55% in size). The procedure, abridged: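 Antagonist mode: compounds plus R1881 agonist added to MDA-kb2 AR-luc cells, incubated 16 h at 37C. Luciferase reporter luminescence quantified, with multiplexed CellTiter-Fluor readout for cell viability.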

Chain of Androgen receptor (Homo sapiens) (P10275 whole entry, looked up): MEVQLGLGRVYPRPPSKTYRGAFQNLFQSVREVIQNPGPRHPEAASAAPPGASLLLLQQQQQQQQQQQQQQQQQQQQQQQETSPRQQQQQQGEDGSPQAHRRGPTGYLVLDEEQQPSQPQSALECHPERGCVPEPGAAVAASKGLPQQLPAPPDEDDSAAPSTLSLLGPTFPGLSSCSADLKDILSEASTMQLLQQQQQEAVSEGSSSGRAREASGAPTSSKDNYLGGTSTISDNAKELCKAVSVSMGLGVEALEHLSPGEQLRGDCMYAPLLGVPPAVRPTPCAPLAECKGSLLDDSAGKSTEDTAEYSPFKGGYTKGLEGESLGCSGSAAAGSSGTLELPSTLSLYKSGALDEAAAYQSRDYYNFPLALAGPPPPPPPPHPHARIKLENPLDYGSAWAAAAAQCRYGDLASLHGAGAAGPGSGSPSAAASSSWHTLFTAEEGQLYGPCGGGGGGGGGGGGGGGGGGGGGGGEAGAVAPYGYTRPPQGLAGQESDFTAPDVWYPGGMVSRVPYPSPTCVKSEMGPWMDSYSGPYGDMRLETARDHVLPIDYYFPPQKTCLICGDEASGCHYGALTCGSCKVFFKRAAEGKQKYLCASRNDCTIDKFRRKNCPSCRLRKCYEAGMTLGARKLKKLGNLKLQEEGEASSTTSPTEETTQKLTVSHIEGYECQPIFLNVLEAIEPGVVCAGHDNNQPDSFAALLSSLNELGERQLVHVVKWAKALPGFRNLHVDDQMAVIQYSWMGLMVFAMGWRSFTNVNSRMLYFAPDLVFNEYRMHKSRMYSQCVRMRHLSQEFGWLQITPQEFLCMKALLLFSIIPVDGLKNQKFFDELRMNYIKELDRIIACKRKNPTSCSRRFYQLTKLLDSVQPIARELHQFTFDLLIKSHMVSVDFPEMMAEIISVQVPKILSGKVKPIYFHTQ

For `CC(C)c1nnc2ccc(-c3ocnc3-c3cc(F)ccc3F)cn12`, the Potency in [1] is 27.3 µM (active); in [2], 27.3 µM (active); in experiment [8], 54.5 µM (active). Moreover, the Potency result (in experiment [3]; in experiment [4]; in experiment [6]; in [7]; in [9]; in the experiment with Aromatase (Homo sapiens)) was “inactive” throughout. Further, the outcome in experiment [5] was inactive.

Consider `CCCCN(CCCC)C(=S)SSC(=S)N(CCCC)CCCC`, for which the Potency result in experiment [10], in [2], in [4], in experiment [11], in experiment [7] and in experiment [12] was “inactive” each time. The Potency entry (in experiment [8]; in [9]; with Aromatase (Homo sapiens)) was “inactive” in each case.

As to `CC1(C)C(=O)N(Br)C(=O)N1Cl`, the Potency in experiment [1] is 61.1 µM (active). The Potency result in [13], in experiment [14], in [3], in experiment [4], in experiment [6] and in experiment [9] was “inactive” throughout. In the experiment with Aromatase (Homo sapiens), the Potency entry is “inactive”. For the same molecule, the result in experiment [5] was inactive.

As to `CCOC(=O)c1ccccc1OC`, the Potency result in experiment [1], in experiment [10], in [2], in experiment [13], in [4] and in experiment [6] was “inactive” in each case. The Potency result (in experiment [9]; with Aromatase (Homo sapiens)) was “inactive” in each case. In experiment [5], the result was inactive.

In the case of `CCOC(=O)/C=C/C(=O)O`, the Potency result in [1], in [13], in experiment [15], in experiment [16], in [17] and in experiment [18] was “inactive” in each case. Moreover, the Potency entry in experiment [3], in [4], in experiment [11], in [7], in [12] and in [8] was “inactive” throughout. The Potency result (in experiment [9]; in the experiment with Aromatase (Homo sapiens)) was “inactive” each time. Further, the molecule was classed as inactive in experiment [5].

For `Nc1nc(Cl)nc2c1ncn2[C@@H]1O[C@H](CO)[C@@H](O)[C@@H]1F`, the Potency in experiment [1] was 0.0019 µM (active); in experiment [10], 0.0019 µM (active); in experiment [2], 0.0024 µM (active); in [3], 0.237 µM (active); in experiment [8], 3.76 µM (active). The Potency result in experiment [13], in [7], in experiment [12] and in experiment [9] was “inactive” throughout. The result in experiment [5] was inactive.

Turning to `CCC1(C)CC(=O)NC1=O` (configuration not stated), the Potency result in experiment [1], in [2], in [13], in [14], in experiment [3] and in [4] was “inactive” throughout. Besides, the Potency result in experiment [11], in [6], in [7], in [12], in experiment [8] and in experiment [9] was “inactive” in each case. For the same molecule, the Potency result in the experiment with Aromatase (Homo sapiens) is “inactive”. For the same molecule, the call in [5] was inactive.

As for `CCC(Cc1ccccc1)(C(=O)c1ccc(N2CCOCC2)cc1)N(C)C` (configuration not stated), the Potency is 7.7 µM (active) in experiment [1], 4.33 µM (active) in [10], 9.69 µM (active) in [2] and 49 µM [inconclusive] (active) in experiment [7]. For the same molecule, the Potency entry in experiment [14], in [3], in [4], in [11], in experiment [6] and in experiment [9] was “inactive” throughout. Also, the Potency entry with Aromatase (Homo sapiens) was “inactive”. The molecule was called inactive in experiment [5].

Take `CN(C)CCOC1=Cc2ccccc2Sc2ccc(Cl)cc21`: the Potency in experiment [1] is 5.31 µM (active); in [2] it was 5.96 µM (active); in experiment [3] it was 10.6 µM (active); in experiment [4] it was 9.44 µM (active). Further, the Potency result in experiment [11], in experiment [7], in [12], in experiment [8] and in experiment [9] was “inactive” each time.
